Measurements: the supplement of paper PMC8007513
Structures can show the parent of a compound that is named as a salt. ± gives the standard error. Hit rate of the full screen: of about 1,300 compounds, about 130 (10%) showed an effect of 50% or more. The list comes from a sample in which strong results are over-represented; it also holds similar structures and randomly drawn compounds.

System: Trichoderma virens ATCC 9645
Test: growth yield (OD600) with compound + IPBC relative to untreated control; higher = less growth inhibition
Conditions: compound concentration: 100 uM, IPBC concentration: 200 ng/ml
In short: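 Spores of Trichoderma virens ATCC 9645, taken from potato dextrose agar plates grown for 7 days, were suspended at 15,000 spores ml^−1 in potato dextrose broth. In 96-well plates, 100 μl aliquots held library compounds at 100 μM final, either alone or together with a biocide at 200 ng ml^−1, and were grown at 30 °C. A BioTek EL800 read OD600 at 40 h and 72 h. Growth values are given relative to the control lacking both agents and are means of duplicate screens.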

| SMILES | growth yield (40 h) [%] | growth yield (72 h) [%] |
| --- | --- | --- |
| O=C(NCCN1CCOCC1)c1ccc(Cl)cc1 [Moclobemide] + CCCCNC(=O)OCC#CI [3-iodo-2-propynyl butylcarbamate (IPBC)] | 81.6 ± 4.8 | 89.7 ± 2 |
| OC(CNCC(O)C1CCc2cc(F)ccc2O1)C1CCc2cc(F)ccc2O1 (stereo not drawn) [Nebivolol hydrochloride] + CCCCNC(=O)OCC#CI [3-iodo-2-propynyl butylcarbamate (IPBC)] | 11.3 ± 4.3 | 63.7 ± 18 |
| CCCCC1=NC2(CCCC2)C(=O)N1Cc1ccc(-c2ccccc2-c2nnn[nH]2)cc1 [Irbesartan] + CCCCNC(=O)OCC#CI [3-iodo-2-propynyl butylcarbamate (IPBC)] | 96.6 ± 6.7 | 95.8 ± 3.5 |
| CCCCc1oc2ccccc2c1C(=O)c1cc(I)c(OCCN(CC)CC)c(I)c1 [Amiodarone hydrochloride] + CCCCNC(=O)OCC#CI [3-iodo-2-propynyl butylcarbamate (IPBC)] | 2.06 ± 0.16 | 2.41 ± 0.1 |
| NC(=O)c1cccnc1 [Nicotinamide] + CCCCNC(=O)OCC#CI [3-iodo-2-propynyl butylcarbamate (IPBC)] | 106 ± 4.8 | 101.4 ± 0.94 |
| c1ccc(CN(CC2=NCCN2)c2ccccc2)cc1 [Antazoline hydrochloride] + CCCCNC(=O)OCC#CI [3-iodo-2-propynyl butylcarbamate (IPBC)] | 82.76 ± 0.79 | 94.28 ± 0.94 |
| CCCCOc1cc(C(=O)NCCN(CC)CC)c2ccccc2n1 [Dibucaine] + CCCCNC(=O)OCC#CI [3-iodo-2-propynyl butylcarbamate (IPBC)] | 85 ± 1.4 | 94.18 ± 0.21 |
| CC1=Nc2ccc(Cl)cc2S(=O)(=O)N1 [Diazoxide] + CCCCNC(=O)OCC#CI [3-iodo-2-propynyl butylcarbamate (IPBC)] | 97.4 ± 4 | 100.8 ± 0.94 |
| CCCCCCCN(CC)CCCC(O)c1ccc(NS(C)(=O)=O)cc1 (stereo not drawn) [Ibutilide fumarate] + CCCCNC(=O)OCC#CI [3-iodo-2-propynyl butylcarbamate (IPBC)] | 85 ± 1.4 | 88.1 ± 0.63 |
| CN(CCOc1ccc(NS(C)(=O)=O)cc1)CCc1ccc(NS(C)(=O)=O)cc1 [Dofetilide] + CCCCNC(=O)OCC#CI [3-iodo-2-propynyl butylcarbamate (IPBC)] | 88.79 ± 0.79 | 90.3 ± 2 |
| C#C[C@]1(O)CC[C@H]2[C@@H]3CCC4=CC(=O)CC[C@]4(C)[C@H]3CC[C@@]21C [Ethisterone] + CCCCNC(=O)OCC#CI [3-iodo-2-propynyl butylcarbamate (IPBC)] | 105 ± 2.7 | 105 ± 3.2 |
| C=CCN1CCCC1CNC(=O)c1cc2nn[nH]c2cc1OC (stereo not drawn) [Alizapride hydrochloride] + CCCCNC(=O)OCC#CI [3-iodo-2-propynyl butylcarbamate (IPBC)] | 111.5 ± 0.32 | 107 |
| CC(C)(C)c1ccc(C(O)CCCN2CCC(C(O)(c3ccccc3)c3ccccc3)CC2)cc1 (stereo not drawn) [Terfenadine] + CCCCNC(=O)OCC#CI [3-iodo-2-propynyl butylcarbamate (IPBC)] | 47.2 ± 9.1 | 90.09 ± 0.73 |
| OC(c1ccccc1)(c1ccccc1)C1CCNCC1 [Azacyclonol] + CCCCNC(=O)OCC#CI [3-iodo-2-propynyl butylcarbamate (IPBC)] | 80.06 ± 0.32 | 91.2 ± 1.5 |
| CC(C)(C(=O)O)c1ccc(C(O)CCCN2CCC(C(O)(c3ccccc3)c3ccccc3)CC2)cc1 (stereo not drawn) [Fexofenadine hydrochloride] + CCCCNC(=O)OCC#CI [3-iodo-2-propynyl butylcarbamate (IPBC)] | 89.3 ± 5.4 | 95.5 ± 7.2 |
| CC[C@H]1OC(=O)[C@H](C)[C@@H](O[C@H]2C[C@@](C)(OC)[C@@H](O)[C@H](C)O2)[C@H](C)[C@@H](O[C@@H]2O[C@H](C)C[C@H](N(C)C)[C@H]2O)[C@](C)(O)C[C@@H](C)/C(=N\OCOCCOC)[C@H](C)[C@@H](O)[C@]1(C)O [Roxithromycin] + CCCCNC(=O)OCC#CI [3-iodo-2-propynyl butylcarbamate (IPBC)] | 97.2 ± 9.5 | 96.4 ± 4.3 |
| CCCCOc1cc(C(=O)OCCN(CC)CC)ccc1N [Benoxinate hydrochloride] + CCCCNC(=O)OCC#CI [3-iodo-2-propynyl butylcarbamate (IPBC)] | 84.82 ± 0.64 | 91.24 ± 0.63 |
| Clc1cc(Cl)c(OCC#CI)cc1Cl [Haloprogin] + CCCCNC(=O)OCC#CI [3-iodo-2-propynyl butylcarbamate (IPBC)] | 5.24 ± 0.48 | 2.83 ± 1.6 |
| NC[C@@H]1O[C@@H](O[C@H]2[C@H](O)[C@@H](O[C@H]3O[C@H](CO)[C@@H](O)[C@H](N)[C@H]3O)[C@H](N)C[C@@H]2N)[C@@H](O)[C@H](O)[C@H]1O [Kanamycin A sulfate] + CCCCNC(=O)OCC#CI [3-iodo-2-propynyl butylcarbamate (IPBC)] | 87.2 ± 9.4 | 93.4 ± 4.7 |
| CCCCc1oc2ccc(NS(C)(=O)=O)cc2c1C(=O)c1ccc(OCCCN(CCCC)CCCC)cc1 [Dronedarone hydrochloride] + CCCCNC(=O)OCC#CI [3-iodo-2-propynyl butylcarbamate (IPBC)] | 6.51 ± 0.16 | 3.25 ± 0.32 |
| NS(=O)(=O)c1cc2c(cc1Cl)N=C(CSCc1ccccc1)NS2(=O)=O [Benzthiazide] + CCCCNC(=O)OCC#CI [3-iodo-2-propynyl butylcarbamate (IPBC)] | 89.9 ± 0.32 | 94.8 ± 1.3 |
| C[N+]12CCC(CC1)C(OC(=O)C(O)(c1ccccc1)c1ccccc1)C2 (stereo not drawn) [Clidinium bromide] + CCCCNC(=O)OCC#CI [3-iodo-2-propynyl butylcarbamate (IPBC)] | 95.8 ± 11 | 95.8 ± 6.6 |
| Cc1c(N)c(=O)n(-c2ccccc2)n1C [Ampyrone] + CCCCNC(=O)OCC#CI [3-iodo-2-propynyl butylcarbamate (IPBC)] | 104 ± 3.8 | 105 ± 1.8 |
| C=CC1=C(C(=O)O)N2C(=O)[C@@H](NC(=O)/C(=N\OCC(=O)O)c3csc(N)n3)[C@H]2SC1 [Cefixime] + CCCCNC(=O)OCC#CI [3-iodo-2-propynyl butylcarbamate (IPBC)] | 104.8 ± 0.64 | 103 |
